RecA splice inh: blocks M. tuberculosis RecA intein splicing; 290,000 tested, 0.75% active; P9WHJ3; inhibition, % (no concentration beside the values); AID 2221; cell-free RecA intein splicing, fluorescence; in the data active = inhibition above about 30%
DUSP3 inh: DUSP3 (human) phosphatase inhibition; P51452; inhibition, % at 13.3 µM; recombinant VHR phosphatase, pNPP absorbance; 290,000 tested, 0.52% active; in the data active = inhibition above about 50%
Target sequence (P51452 whole entry, looked up): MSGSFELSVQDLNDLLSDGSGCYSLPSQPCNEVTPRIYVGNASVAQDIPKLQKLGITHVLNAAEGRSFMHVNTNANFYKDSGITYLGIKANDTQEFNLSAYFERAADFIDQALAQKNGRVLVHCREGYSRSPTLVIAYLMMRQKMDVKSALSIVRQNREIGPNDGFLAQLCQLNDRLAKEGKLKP
3CLpro inhibitor: SARS-CoV 3CLpro protease inhibition | P0C6X7 | recombinant SARS-CoV 3CLpro, quenched FRET peptide cleavage | inhibition, % at 6 µM | 290,000 tested, 0.14% active | AID 1706; in the data active = inhibition above about 12%
GDH-TPI counter-1: inhibits GDH-TPI coupling enzymes, artifact for Mtb FBA screen; inhibition, % at 4.8 µM; GDH-TPI coupled enzyme counterscreen, NADH absorbance; 360,000 tested, 1.2% active; in the data active = inhibition above about 30%
CCHFV vOTU inh: CCHFV vOTU protease inhibition. Pep-AMC fluorescence. inhibition, % at 11.5 µM. 370,000 tested, 0.55% active; in the data active = inhibition above about 30%
Mtb FBA inh: inhibits M. tuberculosis FBA enzyme; P9WQA3; purified M. tuberculosis FBA, fluorescence read-out; inhibition, % at 1 µM; 360,000 tested, 2.3% active; AID 588726
Target sequence (P9WQA3 whole entry, looked up): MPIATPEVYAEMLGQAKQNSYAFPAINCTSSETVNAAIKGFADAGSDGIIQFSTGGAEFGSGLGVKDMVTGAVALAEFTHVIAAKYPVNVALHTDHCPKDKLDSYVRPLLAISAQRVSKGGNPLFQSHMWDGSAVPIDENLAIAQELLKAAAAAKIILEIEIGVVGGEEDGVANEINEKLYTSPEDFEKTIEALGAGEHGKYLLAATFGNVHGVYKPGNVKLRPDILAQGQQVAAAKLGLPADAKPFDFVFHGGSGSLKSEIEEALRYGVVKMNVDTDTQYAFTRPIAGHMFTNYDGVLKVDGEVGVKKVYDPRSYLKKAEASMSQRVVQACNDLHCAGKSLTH
Mtb FBA confirm: confirmation of M. tuberculosis fructose-bisphosphate aldolase inhibitors | shares compounds with Mtb FBA inh | purified M. tuberculosis FBA, fluorescence read-out | inhibition, % at 1 µM | 5,600 tested, 78% active
GDH-TPI counter-2: GDH-TPI inhibition counter-screen for FBA inhibitors. shares compounds with Mtb FBA inh. GDH-TPI coupled enzyme counterscreen, fluorescence. inhibition, % at 1 µM. 5,600 tested, 81% active; in the data active = inhibition above about 10%
GDH-TPI dose: inhibits GDH-TPI coupling enzymes in dose response; shares compounds with Mtb FBA inh; GDH-TPI coupled enzyme assay, fluorescence, artifact counterscreen; IC50, µM; 170 tested, 79% active; AID 652145; call rule not given here
Of the large screens only hits and unclear results are named; the others gave an inactive call (follow-up assays come after a bar, where shown). Compounds with a hit are over-represented: about 4.7% of the library has one in this group of screens. Rule as the data show it, unless noted: active = inhibition above about 27%; inactive = the rest.

COC(=O)C1CN(Cc2cn(CCC3OCCO3)nn2)CCS(=O)(=O)N1Cc1ccc(F)cc1 (stereo unspecified)	none (no result: RecA splice inh, DUSP3 inh, 3CLpro inhibitor, GDH-TPI counter-1, Mtb FBA inh)
Oc1ccc2ccccc2c1CNc1cnc2ccccc2c1	Mtb FBA inh 49.9 | Mtb FBA confirm inactive | GDH-TPI counter-2 inactive
Cc1ccc(C(C(=O)NCC2CCCO2)N(C(=O)c2snc(C(N)=O)c2N)c2ccccc2F)o1 (stereo unspecified)	Mtb FBA inh 33.2 | Mtb FBA confirm 58.8 | GDH-TPI counter-2 39.2
CN1CCC(OC(c2ccccc2)c2ccccc2)CC1	none
Cc1nnc(N2CCN(c3ccccc3)CC2)c2nn(-c3ccccc3F)c(C)c12	none (no result: RecA splice inh, DUSP3 inh, GDH-TPI counter-1, CCHFV vOTU inh, Mtb FBA inh)
CCC(=O)NC(c1ccco1)c1cc(Cl)c2ccccc2c1O (stereo unspecified)	Mtb FBA inh 30 (no result: RecA splice inh, DUSP3 inh, 3CLpro inhibitor) | Mtb FBA confirm 79 | GDH-TPI counter-2 56
O=C(OCC(=O)c1ccccc1Cl)C1=NN(c2ccccc2)C(=O)CC1	none (no result: RecA splice inh, DUSP3 inh, 3CLpro inhibitor)
COc1ccccc1NC(=O)CSc1nc2c(sc3ccccc32)c(=O)n1CCN(C)C	RecA splice inh 35, Mtb FBA inh 51 | Mtb FBA confirm 76 | GDH-TPI counter-2 60
CCCOC(=O)c1cc(-c2ccc(C=O)o2)ccc1Cl	Mtb FBA inh 97.3 | Mtb FBA confirm inactive | GDH-TPI counter-2 inactive
Cc1oc2cc(O)ccc2c(=O)c1Oc1ccc(F)cc1	Mtb FBA inh 103 | Mtb FBA confirm inactive | GDH-TPI counter-2 inactive
Cc1cc(C)c2cc(C#N)c(NCCNC(=O)c3ccccn3)nc2c1	none (no result: RecA splice inh, DUSP3 inh, 3CLpro inhibitor, GDH-TPI counter-1, Mtb FBA inh)
Cc1cc(OC(C)C(=O)NCCCN2CCOCC2)c2c(C)cc(=O)oc2c1 (stereo unspecified)	Mtb FBA inh 56 | Mtb FBA confirm inactive | GDH-TPI counter-2 inactive | GDH-TPI dose 2.7
CC(=O)c1c(N2CCOCC2)nc2ccc(Cl)cc2c1-c1ccccc1	none
CS(=O)(=O)c1nc2c(cc1C#N)CCCC2	none (no result: RecA splice inh)
Cc1cccn2c(NCc3ccc4c(c3)OCO4)c(-c3ccc(O)cc3)nc12	Mtb FBA inh 53 | Mtb FBA confirm 182 | GDH-TPI counter-2 112
O=C(c1ccc(S(=O)(=O)Nc2ccccc2F)cc1)N1CCN(c2ccccc2O)CC1	none (no result: DUSP3 inh, 3CLpro inhibitor)
N#Cc1nc(-c2cccs2)oc1N1CCN(Cc2ccccc2)CC1	Mtb FBA inh 51.2 | Mtb FBA confirm inactive | GDH-TPI counter-2 inactive | GDH-TPI dose 1.76
COc1ccc(N/C(=C\C(=O)c2ccccc2)c2ccccc2)cc1OC	none (no result: RecA splice inh, DUSP3 inh, 3CLpro inhibitor, GDH-TPI counter-1, Mtb FBA inh)
CC(C)CCNC(=O)C1CCCN(C(=O)c2ccc3c(c2)NC(=O)CS3)C1 (stereo unspecified)	none (no result: RecA splice inh, DUSP3 inh, 3CLpro inhibitor, GDH-TPI counter-1, Mtb FBA inh)
CCCc1cc(=O)oc2cc(OCC(=O)NCCCN3CCOCC3)ccc12	none
Cc1cccc(C)c1NC(=O)COc1ccc2c(C)c(Cc3ccccc3)c(=O)oc2c1	Mtb FBA inh 57.4 | Mtb FBA confirm active | GDH-TPI counter-2 193.1
COc1cc(CN2C(=O)C(Cc3ccccc3)ON=C2c2ncccc2C)cc(OC)c1 (stereo unspecified)	none (no result: RecA splice inh, DUSP3 inh, 3CLpro inhibitor)
N#Cc1cc2c([nH]c1=O)CCCC2	Mtb FBA inh 68 | Mtb FBA confirm 97 | GDH-TPI counter-2 91
Cc1ccccc1OCCC(=O)Nc1ccc2c(C)cc(=O)oc2c1	Mtb FBA inh 94.9 | Mtb FBA confirm 183.0 | GDH-TPI counter-2 153.4
CC(C)(C)c1cc(=O)n2c(C#N)c(C#N)nc2[nH]1	Mtb FBA inh 79.9 | Mtb FBA confirm 46.7 | GDH-TPI counter-2 39.5
O=c1c2ccccc2ccc2ccccc12	none (no result: RecA splice inh, DUSP3 inh, 3CLpro inhibitor)
CC(C)OC(=O)c1cc2c(ccn2-c2ccc(F)cc2)n1CC(=O)N1CCN(C(=O)c2ccco2)CC1	Mtb FBA inh 36.4 | Mtb FBA confirm active | GDH-TPI counter-2 active
Cc1ccc(-c2nc3ccccc3[nH]2)s1	Mtb FBA inh 57.6 | Mtb FBA confirm 68.3 | GDH-TPI counter-2 62.9
Cc1ccc2ccccc2c1NC(=O)c1ccco1	none (no result: DUSP3 inh)
COc1ccc(-c2ccc(CCC(=O)O)n2C(C)C)cc1	Mtb FBA inh 32 | Mtb FBA confirm 163 | GDH-TPI counter-2 114
Cc1ccc(S(=O)(=O)c2cc3c(=O)n4cc(C)ccc4nc3n(CC3CCCO3)c2=N)cc1 (stereo unspecified)	none (no result: RecA splice inh, 3CLpro inhibitor, GDH-TPI counter-1, CCHFV vOTU inh, Mtb FBA inh)
c1coc(-c2ccnc3ncnn23)c1	Mtb FBA inh 93 | Mtb FBA confirm 94 | GDH-TPI counter-2 74
Cc1nc2ccc(-c3nc4ccccc4o3)cc2[nH]1	Mtb FBA inh 50 | Mtb FBA confirm 63 | GDH-TPI counter-2 56
Fc1cccc(-n2c(-c3cccs3)nc3nc4ccccc4nc32)c1	none (no result: GDH-TPI counter-1, CCHFV vOTU inh, Mtb FBA inh)
CC(C)OC(=O)c1cc2c(ccn2C)n1CC(=O)N1CCC(Cc2ccccc2)CC1	none
N#Cc1nc(-c2ccccc2)oc1N1CCN(C(=O)c2ccco2)CC1	Mtb FBA inh 67.6 | Mtb FBA confirm 40.5 | GDH-TPI counter-2 32.2
c1ccc(N2CC3COc4ccccc4C3=N2)cc1 (stereo unspecified)	Mtb FBA inh 58 (no result: RecA splice inh, DUSP3 inh, 3CLpro inhibitor) | Mtb FBA confirm 73 | GDH-TPI counter-2 71
CCCc1ccc(S(=O)(=O)N(C)S(=O)(=O)c2ccc(F)cc2)cc1	none
Cc1ccc2cc(CN(c3ccccc3)S(=O)(=O)c3ccccc3)c(=O)[nH]c2c1	none
N#CCC(=O)Nc1ccc(C(=O)NCc2ccccn2)cc1	Mtb FBA inh 27.0 (no result: RecA splice inh) | Mtb FBA confirm 114.0 | GDH-TPI counter-2 72.4
COc1ccc2c(c1)C1(Nc3ccccc3-c3nc4ccccc4n31)C(=O)N2 (stereo unspecified)	none
CC(C)C(=O)Nc1ccc2c(c1)C(=O)NC2=O	Mtb FBA inh 46 | Mtb FBA confirm inactive | GDH-TPI counter-2 13
Nc1cc(Cl)ccc1C(=O)OCC(=O)N1CCOCC1	Mtb FBA inh 44 | Mtb FBA confirm 63 | GDH-TPI counter-2 53
COc1ccc2cc(C(=O)NCc3ccccc3)[nH]c2c1	none
Cc1nnc(SCC(=O)NC(C)(C)C)n1NCc1ccc(N(C)C)cc1	Mtb FBA inh 44.0 | Mtb FBA confirm 60.2 | GDH-TPI counter-2 53.8
CN(C)c1ccc(/C=N/N=C(N)N)cc1[N+](=O)[O-]	Mtb FBA inh 79.6 | Mtb FBA confirm 197.9 | GDH-TPI counter-2 132.2
CC(=O)[C@@]1(O)CC[C@H]2[C@@H]3CCC4=CC(=O)CC[C@]4(C)[C@H]3CC[C@@]21C	none
CC1CCN(S(=O)(=O)c2ccc(NN=C(C#N)C#N)cc2)CC1	none (no result: RecA splice inh, GDH-TPI counter-1, CCHFV vOTU inh, Mtb FBA inh)
COc1ccc(OC)c2[nH]c(C(=O)N/N=C/c3ccccc3O)cc12	none
Cc1c(/C=N/NC(=O)CNc2ccccc2)c2ccccn2c1C(=O)c1ccc(Cl)cc1	none
COC(=O)C1=C(c2ccccc2OCc2ccccc2)C[C@@H]2CC[C@H]1N2C(=O)NCCOc1ccccc1Cl	Mtb FBA inh 46 (no result: RecA splice inh, DUSP3 inh, 3CLpro inhibitor) | Mtb FBA confirm 179 | GDH-TPI counter-2 122

Screens: PubChem, several laboratories
